PubChem BioAssay (NCI)
Compounds without any hit were thinned out: in the full panel of roughly 79,000, 15% have a hit. Activity calls are given as the source filed them. Cut-off read from the data, not from the text of the source: active = growth inhibition above about 70%; inactive = the rest.

Experiments:
[1] = NCI Yeast Anticancer Drug Screen. Data for the rad50 strain (AID 155);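 note: 0% = growth of vehicle-only cultures of the same strain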; conditions: S. cerevisiae rad50 strain growth inhibition; at 50.0 µM; hits give high values
Outline: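 DNA repair mutant yeast, compound exposure, growth read-out; inhibition is taken relative to vehicle.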

[2] = NCI Yeast Anticancer Drug Screen. Data for the mec2-1 strain (AID 157); conditions: S. cerevisiae mec2-1 strain, at 50.0 µM, hits give high values
Outline: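 Compounds were applied to mec2-1 yeast cells. Their growth was then compared with that of vehicle-treated cultures to give growth inhibition.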

[3] = NCI Yeast Anticancer Drug Screen. Data for the sgs1 mgt1 strain (AID 161);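 note: 0% = growth of cultures given vehicle only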; conditions: S. cerevisiae sgs1 mgt1 strain, at 50.0 µM, hits give high values
Outline: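 Growth of a repair-deficient yeast mutant was monitored after compound treatment and expressed as inhibition relative to vehicle-treated cultures.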

[4] = NCI Yeast Anticancer Drug Screen. Data for the cln2 rad14 strain (AID 165);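 note: 0% = growth equal to vehicle treated cultures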; conditions: S. cerevisiae cln2 rad14 strain, at 50.0 µM, hits give high values
Outline: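 Strain: cln2 rad14 yeast, altered in cell cycle control and DNA damage repair. Read-out: growth inhibition vs vehicle.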

[5] = NCI Yeast Anticancer Drug Screen. Data for the bub3 strain (AID 167); conditions: S. cerevisiae bub3 mutant strain, at 50.0 µM, hits give high values
Outline: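 In this screen, a yeast mutant lacking normal mitotic checkpoint function is challenged with compound. Relative growth versus vehicle gives the inhibition value.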

[6] = NCI Yeast Anticancer Drug Screen. Data for the mlh1 rad18 strain (AID 175); conditions: S. cerevisiae mlh1 rad18 strain growth inhibition; at 50.0 µM; hits give high values
Outline: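 A repair-deficient yeast strain is exposed to test compound, and growth is scored relative to vehicle-treated controls.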

Measured: growth inhibition

Cc1ccc(N2CCNCC2C)cc1 (stereo unspecified)
inactive: [1] 6.15% | [2] -13.2% | [3] -4.6% | [4] 8.95% | [5] -9.25% | [6] 11.2%

Cc1cc(NC(=O)/C=C/c2ccc([N+](=O)[O-])cc2Cl)ccc1S(=O)(=O)F
inactive: [1] -30.5% | [2] -8.5% | [3] -5.6% | [4] -17.4% | [5] 2.85% | [6] -32.5%

N#CCC#N
inactive: [1] -3.7% | [2] -3.95% | [3] 16.3% | [4] -3.1% | [5] 2.75% | [6] -1%

[CH3][Sn]([CH3])([Br])[CH2]CCBr
inactive: [4] 48.5%
active: [1] 84.2% | [2] 88.1% | [3] 89.2% | [5] 95% | [6] 96.5%

C[Se]c1ncnc2c1c(C#N)cn2C1OC(CO)C(O)C1O (stereo unspecified)
inactive: [1] 0.75% | [2] 14.3% | [3] -3.3% | [4] -13.5% | [5] 1.45% | [6] 2.65%

CC1(Cl)C(=O)NC(=O)NC1O (stereo unspecified)
inactive: [1] 4.45% | [2] 2.5% | [3] 12.2% | [4] 20.4% | [5] 0.1% | [6] 19.1%

O=NN1CCCS1(=O)=O
inactive: [1] 21.2% | [2] 17.9% | [3] 15.8% | [4] 14.3% | [5] 3.95% | [6] 18.8%

C[C@]12CC[C@H](OC(=O)Cc3ccc(N(CCCl)CCCl)cc3)CC1CC[C@@H]1C2CC[C@]2(C)NC(=O)CCC12 (stereo partly specified)
inactive: [1] 0.1% | [2] -5.65% | [3] 15.9% | [4] 15.2% | [5] 3.65% | [6] 18.1%

CC1CCC2C(C)C3C(CC4C5CCC6CC(O)CCC6(C)C5CCC43C)N2C1 (stereo unspecified)
inactive: [1] 17.1% | [2] 23.4% | [3] 17.5% | [4] -29.1% | [5] -18.4% | [6] 15.7%

CCC1c2cc(O)c(OC)cc2CCN1C (stereo unspecified)
inactive: [1] -7.7% | [2] -0.9% | [3] 2.45% | [4] -14.9% | [5] -7.75% | [6] -8%

O=C1NCN(c2ccccc2)C12CCN(Cc1ccccc1)CC2
inactive: [1] -4.6% | [2] -23.7% | [3] 14.6% | [4] 12.3% | [5] 3.1% | [6] 5.5%

CC(=O)Nc1ccc(Cl)cc1
inactive: [1] -20.4% | [2] -7.15% | [3] -18.1% | [4] 1.7% | [5] 9.45% | [6] -1.9%

CCC(=O)[O-].CCC(=O)[O-].N.N.N.N.[Co+3].[O-][Cl+3]([O-])([O-])[O-]
inactive: [1] -9.55% | [2] -1.6% | [3] -9.1% | [4] 17.9% | [5] 2.05% | [6] -12.2%

O=C(Cc1ccc(N(CCCl)CCCl)cc1)NC1CCCC1
inactive: [1] -0.05% | [2] -16.6% | [3] -13.9% | [4] -22.9% | [5] -2.3% | [6] 18.1%

[C-]#[O+].[C-]#[O+].[Ir].[O-]c1cccc2cccnc12
inactive: [1] -19.2% | [2] -27.6% | [3] -4.6% | [4] 12.7% | [5] -13.2% | [6] -4.8%

NC(=O)Oc1ccccc1
inactive: [1] -4.5% | [2] -26.4% | [3] 5.4% | [4] 12.1% | [5] -10% | [6] -3.6%

CCN(CC)P(=O)(N1CC1(C)C)N1CC1(C)C (stereo unspecified)
inactive: [1] 1.85% | [2] 0.75% | [3] 1.4% | [4] 2.35% | [5] -4.6% | [6] 1.35%

CCOP(=O)(CC#N)OCC
inactive: [1] -6.85% | [2] -11.7% | [3] -7.05% | [4] -6.4% | [5] 2.7% | [6] 0%

Cc1cccc2c1[se]c1ccccc12
inactive: [1] -11.5% | [2] -3.85% | [3] -12% | [4] 4.45% | [5] 2.7% | [6] -17.1%

[CH3][Sn]([Cl])([Cl])[c]1ccccc1
inactive: [1] -22.9% | [2] 2.05% | [3] 8.7% | [4] -18.5% | [5] -12.8% | [6] 1.6%

CN1C(=O)C2(c3ccccc31)C1CC3C(CO1)C1C2C3(CO)CN1C#N (stereo unspecified)
inactive: [1] 34.1% | [2] 12.9% | [3] -39.2% | [4] 1.1% | [5] -22.1% | [6] -6.8%

Cc1cc(Cl)ccc1O
inactive: [1] -1.2% | [2] -14.8% | [3] -0.3% | [4] 0.5% | [5] -3.1% | [6] -1.7%

CCN(CC)/C(=C\Cl)Nc1ccccn1
inactive: [1] -0.9% | [2] -4% | [3] -0.7% | [4] 3.35% | [5] 6.55% | [6] -2.45%

Cc1ccc(S(N)(=O)=O)cc1
inactive: [1] 22% | [2] -5.05% | [3] 5.8% | [4] -8.25% | [5] 12.8% | [6] 18.8%

CC(C)OP(=O)(OC(C)C)C(N(C)C)P(=O)(OC(C)C)OC(C)C.[Cl][Sn]([Cl])([Cl])[c]1ccccc1
inactive: [1] -10.9% | [2] -10.2% | [3] 2.1% | [4] 28.8% | [5] 7.85% | [6] 1.5%

CCCCCCCCCCOC(=O)c1ccccc1C(=O)OCCCCCCCCCC
inactive: [1] -22% | [2] -23.9% | [3] -13.8% | [4] 17.3% | [5] -11.2% | [6] -24.6%

CC1[N-]C(/C=N/O)NC(C)N1.CC1[N-]C(/C=N/O)NC(C)N1.[Br][Ni+2][Br] (stereo unspecified)
inactive: [1] -14.9% | [2] -10% | [3] -22.3% | [4] -19% | [5] 0.65% | [6] -15.7%

CCCCCCCCCCP(=O)(O)O
inactive: [1] -4.9% | [2] -27.4% | [3] -13.3% | [4] -30.3% | [5] -1.6% | [6] -2.85%

O=C(O)C(Oc1nc(=S)[nH]c(=S)[nH]1)(c1ccc(Cl)cc1)c1ccc(Cl)cc1
inactive: [1] -1.5% | [2] 6.55% | [3] -23.2% | [4] 0.55% | [5] -10.7% | [6] -8.8%

CC(=O)C(C(C)=O)C(C)=O.[Cr]
inactive: [1] 4.85% | [2] -15.1% | [3] -3.6% | [4] 11.1% | [5] -16.1% | [6] 6.45%

COc1ccccc1P(=S)(c1ccccc1)c1ccccc1
inactive: [1] 31% | [2] 24.3% | [3] 17.6% | [4] 38% | [5] 27.2% | [6] 24.2%

C(=NCCN=CC1CCCC[N-]1)C1CCCC[N-]1.[Cu+2].[O-][Cl+3]([O-])([O-])O (stereo unspecified)
active: [1] 79.8% | [2] 71% | [4] 90% | [6] 82.7%
inactive: [3] 44.5% | [5] 69.5%

CNC1=C(C)C(=O)C2=C(C1=O)C(COC(N)=O)C1(OC)C3NC3CN21 (stereo unspecified)
inactive: [1] 58.8% | [2] 53% | [3] 52% | [4] 60.6% | [5] 31.4%
active: [6] 83.8%

COC1CC2C=CC3C4OC2(/C(C)=C/C(C)C(C(C)O)OC1=O)C3C(O)C(C)C4OC(=O)c1ccc[nH]1 (stereo unspecified)
inactive: [1] 14.7% | [2] 6.35% | [3] 13.3% | [4] 10.7% | [5] -2.85% | [6] 14.1%

CCCCS(=O)(=O)C(c1ccccc1)c1ccccc1
active: [2] 97.4% | [3] 96% | [5] 96.5% | [6] 96.4%
inactive: [1] 69.2% | [4] 56.5%

CCCCNC(=O)CCl
inactive: [1] 13.4% | [2] 13.7% | [3] 9.15% | [4] -0.4% | [5] 9.3% | [6] 13.8%

CCCCCCN(CCCCCC)C1C=CCCC1 (stereo unspecified)
inactive: [1] -5.4% | [2] -11.2% | [3] 0.25% | [4] -32.6% | [5] -2.2% | [6] -4.15%

CC(C)(O)/C=C/C(=O)[C@](C)(O)[C@H]1[C@H](O)C[C@@]2(C)[C@@H]3CC=C4[C@@H](C[C@H](O)C(=O)C4(C)C)[C@]3(C)C(=O)C[C@]12C
inactive: [1] 8.3% | [2] -14.6% | [3] -6.7% | [4] 0.55% | [5] -12.8% | [6] 1.8%

Oc1ccccc1C=NC1CCCCC1.Oc1ccccc1C=NC1CCCCC1.[Ni+2]
inactive: [1] 38.6% | [2] -9.25% | [3] 28.6% | [4] -40.8% | [5] -0.1% | [6] -15.4%

O=c1sc2ccccc2n1CC1CS1 (stereo unspecified)
inactive: [1] 22.4% | [2] -10.1% | [3] -8.75% | [4] 5.25% | [5] -27.1% | [6] -0.25%

CS(=O)(=O)C(Cl)Cl
inactive: [1] -1.5% | [2] -4.75% | [3] 0.75% | [4] -2.45% | [5] 6.3% | [6] 19.8%
